Compound activity deposited in PubChem by National Center for Advancing Translational Sciences (NCATS).
JMJD2A Tudor inh: qHTS Assay for Inhibitors of JMJD2A-Tudor Domain; Potency, µM (titrated, usually from 114 µM), for inactives: at the highest dose activity change, negative = inhibition, actives largely listed as inhibitors; hit rate 4.4% among 390,000; AlphaScreen JMJD2A-Tudor / H3K4me3 peptide binding; also: potency is read from the fitted curve at half-maximal effect; % is scaled to controls: 0 for no effect and ±100 for the full control effect; nearly all actives have a fitted effect of over 50% in size
Target sequence (O75164 whole entry, looked up, the tested form may be a part): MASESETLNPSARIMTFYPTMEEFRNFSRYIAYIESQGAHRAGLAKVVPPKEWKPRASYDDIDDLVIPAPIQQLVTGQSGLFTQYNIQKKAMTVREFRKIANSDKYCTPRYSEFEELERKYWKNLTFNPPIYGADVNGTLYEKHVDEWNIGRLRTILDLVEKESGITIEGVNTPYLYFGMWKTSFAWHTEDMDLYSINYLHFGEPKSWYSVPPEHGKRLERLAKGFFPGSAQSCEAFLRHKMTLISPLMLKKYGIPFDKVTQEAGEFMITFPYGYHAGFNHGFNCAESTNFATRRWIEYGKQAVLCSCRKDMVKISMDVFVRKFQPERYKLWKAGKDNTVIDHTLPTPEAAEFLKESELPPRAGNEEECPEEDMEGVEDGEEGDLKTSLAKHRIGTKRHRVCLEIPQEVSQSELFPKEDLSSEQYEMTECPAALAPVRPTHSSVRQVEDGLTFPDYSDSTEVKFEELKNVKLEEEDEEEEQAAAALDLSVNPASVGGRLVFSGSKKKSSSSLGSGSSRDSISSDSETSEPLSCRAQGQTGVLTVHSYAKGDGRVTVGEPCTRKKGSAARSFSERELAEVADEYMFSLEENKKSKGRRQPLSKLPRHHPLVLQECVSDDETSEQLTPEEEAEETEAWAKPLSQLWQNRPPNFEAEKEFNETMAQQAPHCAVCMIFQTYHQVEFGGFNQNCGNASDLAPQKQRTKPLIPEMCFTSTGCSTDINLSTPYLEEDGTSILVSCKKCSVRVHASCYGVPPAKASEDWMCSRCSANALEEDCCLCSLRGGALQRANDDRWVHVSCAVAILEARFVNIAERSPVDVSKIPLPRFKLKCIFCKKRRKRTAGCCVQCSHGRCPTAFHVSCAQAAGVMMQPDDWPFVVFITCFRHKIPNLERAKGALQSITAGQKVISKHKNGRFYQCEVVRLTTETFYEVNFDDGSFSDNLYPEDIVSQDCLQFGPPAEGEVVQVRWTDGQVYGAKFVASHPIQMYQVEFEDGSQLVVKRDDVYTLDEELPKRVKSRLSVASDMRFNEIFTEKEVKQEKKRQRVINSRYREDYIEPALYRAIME
KAT2A inh: qHTS Assay for Inhibitors of GCN5L2. Potency, µM (titrated, usually from 58.9 µM), without a hit: at the highest dose activity change, negative = inhibition, hits mostly inhibitors. hit rate 0.21% among 390,000. AID 504327, 2011. GCN5L2 HAT assay, ThioGlo1 CoA-SH fluorescence; also: potency is read from the fitted curve at half-maximal effect; % is scaled to controls: 0 for no effect and ±100 for the full control effect
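Preincubate 20nM GCN5L2 with compound 15 min, RT → add 50uM ThioGlo1 + 75uM H3(1-25) + 70uM acetyl-CoA → read fluorescence 0 and 20 min. Primary qHTS; fluorescent artifacts likely.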
PI5P4Ka inh: qHTS for Inhibitors of phosphatidylinositol 5-phosphate 4-kinase (PI5P4K) | max response, % | hit rate 1.2% among 330,000 | AID 652105, 2013 | PI5P4Kalpha enzyme, ADP-Glo luminescence, 60 min; active compounds read low; active = max response of -50% or lower; inconclusive = between -30% and -50%; inactive = -30% or higher; also: value at the top dose of about 77 µM; % is scaled to controls: 0 for no effect and ±100 for the full control effect
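Reactions run in 0.038 M HEPES pH 7.4, 0.28 mM EGTA, 0.1% CHAPS and 5% DMSO, with PI5P4Kalpha, substrate, compound and 5 microM ATP final, one hour at room temperature. Readout is ADP-Glo luminescence.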
PLK1 PBD inh: qHTS for Inhibitors of PLK1-PDB (polo-like kinase 1 - polo-box domain): Primary Screen; Plk1 PBD binding of FITC phosphopeptide, fluorescence polarization; hit rate 2.8% among 360,000; Potency, µM, without a hit: max response, negative = inhibition, actives largely listed as inhibitors; Serine/threonine-protein kinase PLK1 (Homo sapiens), P53350; also: potency is read from the fitted curve at half-maximal effect; series mostly up to about 57 µM; % is scaled to controls: 0 for no effect and ±100 for the full control effect; nearly all actives have a fitted effect of over 65% in size
BAZ2B inh: qHTS Assay for Inhibitors of BAZ2B; Bromodomain adjacent to zinc finger domain protein 2B (Homo sapiens), Q9UIF8; AlphaScreen BAZ2B-H3K14Ac peptide displacement; Potency, µM (highest dose often 114 µM), without a hit: at the highest dose activity change, negative = inhibition, most hits filed as inhibitors; hit rate 4.4% among 360,000; AID 504333, 2011; also: potency is read from the fitted curve at half-maximal effect; % is scaled to controls: 0 for no effect and ±100 for the full control effect; nearly all actives have a fitted effect of over 60% in size
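Protein-peptide AlphaScreen: BAZ2B 50 nM, b-H3K14Ac 50 nM, 1x PBS pH 7.4 + 0.01% Tween-20. Preincubation 30 min RT; cpd 30 min RT (top 110 uM); beads 20 min RT, light-protected.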
HP1b binding inh: HTS for Inhibitors of HP1-beta Chromodomain Interactions with Methylated Histone Tails; AID 540317, 2011; Potency, µM (titrated, usually from 114 µM), for the others: at the highest dose activity change, negative = inhibition, most hits filed as inhibitors; hit rate 0.56% among 390,000; Chromobox protein homolog 1 (Homo sapiens), P83916; AlphaScreen HP1-beta / biotin-H3K9me3 peptide binding; also: potency is read from the fitted curve at half-maximal effect; nearly all actives have a fitted effect of over 70% in size
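Compound inhibition of the preformed complex between 50 nM HP1-beta and 50 nM biotinylated H3K9me3 peptide was read by AlphaScreen. Buffer was PBS pH 7.4 with 0.01% Tween-20. Incubations ran 30 min at room temperature, with 10 ug/mL donor/acceptor beads.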
* hit, by the source's call; u = inconclusive; x = no result shown; ! = repeats disagree; [ ] = dose if it differs, or a comment. Shown are actives, neighbours in structure and some others; about 7% of the full set was active somewhere. Unless noted, calls follow the shape of the dose curve; as a rule, active = well fitted curve in the direction sought with a large enough effect; inconclusive = small, poorly fitted or top-dose-only effect, or another doubt; inactive = no such curve, though single readings can be large; an effect the other way counts as inactive or inconclusive.

SMILES	JMJD2A Tudor inh	KAT2A inh	PI5P4Ka inh	PLK1 PBD inh	BAZ2B inh	HP1b binding inh
CN(C)C(CNC(=O)C1CCN(S(=O)(=O)c2cccc(C(F)(F)F)c2)CC1)c1ccccc1 (centres undefined)	-12%	-3%	12	-3%	-4%	-2%
O=C(O)CNc1nc(-c2ccccc2)c2cc([N+](=O)[O-])ccc2n1	-22%	-14%	-1	-7%	79µM*	20%
C/C=C/c1ccc(OCc2cc(=O)n3cc(C)ccc3n2)c(OC)c1	-31%	-5%	-11	-9%	u	20%
N#Cc1c(/N=C/c2ccco2)oc(-c2ccccc2)c1-c1ccccc1	28µM*	1%	2	-1%	-3%	-59%
O=C1/C(=C/c2ccc(O)c([N+](=O)[O-])c2)SC(=S)N1Cc1ccccc1	4µM*	-3%	-7	u	u	u
CCc1nc(N2CCN(C(=O)c3ccccc3)CC2)c(C#N)c2c1COC(C)(C)C2	23%[11.4 µM]	-2%	2	24µM*	-5%	11%
O=C(CSc1nc2c(cnn2-c2ccc(F)cc2)c(=O)[nH]1)N1N=C(c2cccs2)CC1c1ccc(F)cc1 (centres undefined)	x	1%	x	x	1.3µM*	x
O=C1/C(=C/c2ccccc2O)SC(=S)N1Cc1cccnc1	-23%	-3%	-51*	u	6%	2%
Cc1nc2ccccn2c1C(=O)N/N=C/c1ccc([N+](=O)[O-])cc1	-15%	1%	2	-2%	-2%	13%
CCOc1ccc2nc(NC(=S)N(C)C)sc2c1	13µM*	-10%	-19	19µM*	35µM*	u
COc1ccccc1COCC(O)CNCC1(N2CCCCC2)CCCCC1 (centres undefined)	1.8µM*	-7%	0	-5%	u	u
COc1ccc2c(CNCCc3ccccc3OC)c(C(=O)O)n(Cc3ccc(F)cc3Cl)c2c1	u	u	x	x	u	-2%
CCOc1ccc(NC(=O)c2ccc3c(SCC(=O)O)c4c(nc3c2)CCC4)cc1	-32%	-1%	x	x	-16%	-11%
CC(=O)NC(c1ccccc1)c1cc(Cl)c2cccnc2c1O (centres undefined)	u	2%	-2	-14%	35µM*	32%
COc1ccc(C2=NO[C@@H]3C(=O)N(c4ccc5c(c4)OCCO5)C(=O)[C@H]23)cc1OC	25%	-8%	-6	-8%	3%	16%
CCCNC(=O)CCCCn1c(=S)[nH]c2c([nH]c3ccc(OC)cc32)c1=O	u	-6%	u	21µM*	-6%	u
COc1cccc(C=NN2CCCCCC2)c1OC	56µM*	x	8	-5%	x	u
CC12CCC(=O)N1C(C(=O)O)Cc1c2[nH]c2ccccc12 (centres undefined)	79µM*	0%	5	-13%	-35%	29%
COc1cc(NC(=O)CCc2ccccc2)nc(OC)n1	4%	x	x	-1%	12%	26%
CC(=O)c1c(C)[nH]c(C(=O)Nc2ccccn2)c1C	-19%	-4%	3	-3%	-34%	27%
COc1ccc(C)cc1NC(=O)C(NS(=O)(=O)c1cccs1)c1ccccc1 (centres undefined)	-3%	1%	x	x	-2%	26%
Cc1ccc2[nH]c(CSc3nnc(NC(=O)COc4ccccc4F)s3)cc(=O)c2c1	-6%	-11%	x	x	9%	12%[57 µM]
C#CCOCCOCCOCCNc1nc(N2CCN(C(=O)CCCCCCCCCCNC(=O)[C@H](CCCCN)n3cc(C[C@@H](C)CC)nn3)CC2)nc(N2CCN(C(=O)CCCCCCCCCCNC(=O)[C@@H]([C@H](C)O)n3cc(C)nn3)CC2)n1	56µM*	-4%	u	21%	50µM*	u
CC(=O)Nc1sc(N/N=C/c2ccccc2)nc1-c1ccc(C)cc1	u	-6%	-17	-6%	u	u
Nc1nc(N)c(N=Nc2ccccc2)c(=O)[nH]1	-3%	x	-14	0%	x	13%[57 µM]
SMILES	JMJD2A Tudor inh	KAT2A inh	PI5P4Ka inh	PLK1 PBD inh	BAZ2B inh	HP1b binding inh
COC(=O)c1sc2ccccc2c1N	-28%	-10%	-15	27µM*	13%	-1%
CC1C/C(=C\c2ccccc2[N+](=O)[O-])c2nc3ccccc3c(C(=O)O)c2C1 (centres undefined)	-12%	-5%	-3	0%	u	18%
Cc1cc2c(s1)c1cnn(Cc3cccc([N+](=O)[O-])c3)c(=O)c1n2C	-15%	x	x	x	x	x
CCOC(=O)C(C(C)=O)c1c(Br)c(O)c(O)c2c(C(=O)c3ccc(C)cc3)coc12 (centres undefined)	u	-13%	x	-4%	40µM*	u
CCS(=O)(=O)c1nn2c(N)c(/C=C3/C=CC(=O)C(OC)=C3)c(=O)nc2s1	-20%	-2%	-84*	63%	-7%	12%
CN(C(=O)CSc1nc2ccc([N+](=O)[O-])cc2s1)C1CCS(=O)(=O)C1 (centres undefined)	-18%	u	-9	u	-5%	71%
Cc1ccc(S(=O)(=O)NCC(C)n2cncn2)cc1C (centres undefined)	-5%	-2%	0	-6%	9%	9%
O=C(CSC(=O)c1ccccc1)Nc1ccccc1F	-15%	-22%	-14	3.4µM*	x	u
CCCCC1(C)NC(=S)N2N1C(=S)NC2(C)CCCC (centres undefined)	5.6µM*	u	u	0%	79µM*	u
COc1ccc(-n2c(CNC(=O)COc3ccc(Cl)cc3)n[nH]c2=S)cc1	13µM*	-14%	6	-24%	-6%	-6%
Cc1cc(C)nc(/N=c2/ssnc2Cl)c1	-19%	-6%	-1	1.1µM*	x	-16%
Oc1ccc(CN2CCN(Cc3ccccc3)CC2)c2cccnc12	40µM*	-2%	3	u	-1%	u
COCC(C)NCc1cccc(C)c1 (centres undefined)	1%	-3%	1	-9%	-10%	53%
COc1ccccc1CNC(=O)CSc1ccc(-c2cccs2)nn1	-23%	-10%	-2	-7%	-36%	5%
c1ccc(-c2nnc(CN3CCN(c4ccccn4)CC3)o2)cc1	-19%	-12%	x	x	-3%	19%
COc1ccc(-c2csc(NC3=NCCCCC3)n2)cc1	-8%	-1%	-6	-2%	-16%	32%
CN(C(=S)Nc1cccnc1)c1ccc(O)cc1	u	-3%	-9	-7%	-10%	u
C#CCOCCOCCOCCNc1nc(N2CCN(C(=O)[C@H]([C@@H](C)CC)n3cc([C@@H](N)CC(C)C)nn3)CC2)nc(N2CCN(C(=O)[C@H](Cc3cc4ccccc4[nH]3)n3cc([C@@H](N)C(C)CC)nn3)CC2)n1 (some centres undefined)	x	7%	x	x	50µM*	x
COc1ccc2cc(S(=O)(=O)N3CCCC(C)C3)ccc2c1 (centres undefined)	-4%	-5%	3	27µM*	1%	-3%[57 µM]
C#CCOCCOCCOCCNc1nc(N2CCN(C(=O)CCCCCCCCCCNC(=O)[C@@H](CCSC)n3cc(CCO)nn3)CC2)nc(N2CCN(C(=O)CCCCCCCCCCNC(=O)[C@H](CO)n3cc(CCCCCN)nn3)CC2)n1	79µM*	-4%	u	-6%	u	u
